Data on 94 compounds can be found in PubChem BioAssay AID540333 (Southern Research Specialized Biocontainment Screening …, 2011).

Out of some 10,000 compounds screened, about 320 (3.2%) were called active. Cut-off read from the data, not from the text of the source: active = CPE inhibition mostly above about 9.1% (no sharp cut-off); inactive = mostly below about 7.2%. What follows is part of a selection rich in actives, with near analogues and random picks from the rest.

A short description of the assay: Dengue virus cytopathic effect inhibitors, cell-based, CPE readout, HTS (AID 540333). The settings on record: Dengue virus CPE inhibition in host cells, at 20 µM; stronger effect = higher value.
Turning to `CCn1c(C)nc2cc(C(=O)NNC(=S)Nc3ccc(Cl)cc3Cl)ccc21`, the CPE inhibition result was “inactive”.
For the compound `CCc1ccc(OCC2c3cc(OC)c(OC)cc3CCN2C(=S)NCCOC)cc1` (centres undefined), the CPE inhibition was 17.3% (active).
On to `O=C(NC1CCCC1)C(NS(=O)(=O)c1ccc(Br)s1)c1ccccc1` (centres undefined), for which the CPE inhibition was 0.805% (inactive).
On to `O=[n+]1cc(-c2ccccc2)n([O-])c2c1CCCCC2`, for which the CPE inhibition was 0.81% (inactive).
Turning to `S=C1NCCOCCNC(=S)NCCOCCOCCOCCN1`, the CPE inhibition result is “inactive”.
Next, `Cc1cccc(-n2c(C)cc(/C=C3/C(=N)N4C(c5ccccc5)=CSC4=NC3=O)c2C)c1`: 5.77% (inactive); `Cc1cccc(CN2CCc3c(OCC(=O)NCc4ccco4)cccc3C2=O)c1`: “inactive”; `CCC(C)Sc1nnc(CNC(=O)C23CC4CC(CC(C4)C2)C3)n1C1CCCCC1` (centres undefined): 12.2% (active).
Next, `COc1ccc(N(C(=O)C2COc3ccccc3O2)C(C(=O)NC2CCCCC2)c2ccccc2)cc1OC` (centres undefined): 4.27% (inactive); `CCn1nc(C(=O)Nc2nc3ccccc3[nH]2)c2ccccc2c1=O`: 0.06% (inactive); `O=C(O)CCCCCn1c(O)c(C=C2N=c3ccccc3=N2)sc1=S`: 11.8% (active).
As to `CCOC(=O)c1c(C)[nH]c(C(=O)COC(=O)[C@H](C)NC(=O)c2ccccc2Cl)c1C`, the CPE inhibition was 0.24% (inactive).
Next, `O=C(NCc1ccccc1)C1=C[C@@H](C2CCCCC2)C[C@@H](OCCCCO)O1`: 2.12% (inactive); `COc1ccc(N=C2SC(CC(=O)Nc3ccccc3OC)C(=O)N2Cc2ccco2)cc1` (centres undefined): 1.94% (inactive).
With `C[C@]12C(=O)N(c3ccc(F)cc3)C(=O)N1[C@H]1c3ccccc3OC[C@@H]1[C@H]2c1ccccc1`, the CPE inhibition is 1.73% (inactive).
The figure for `Cc1nn(-c2ccccc2)c(N)c1C(O)(C(F)(F)F)C(F)(F)F` is 0.32% (inactive).
As to `CCC[C@@H](NS(=O)(=O)c1ccc(C)cc1)C(=O)Oc1ccc2c3c(c(=O)oc2c1)CCC3`, the CPE inhibition entry is “inactive”.
For `O=C(c1cccs1)N1N=C(c2ccccc2)CC1c1ccc(O)cc1` (centres undefined), the CPE inhibition was 30.5% (active).
Regarding `CCN(CC)c1ccc(C(=O)OCC(=O)Nc2sccc2C#N)cc1`, the CPE inhibition result was “inactive”.
As for `CCOC(=O)[C@@H]1[C@H]2COc3ccc(Br)cc3[C@@H]2N2C(=O)N(c3ccc(OC)cc3)C(=O)[C@]12C`, the CPE inhibition was 1.7% (inactive).
`CCOc1ccc(-c2cn(-c3cccc(SC)c3)c(=O)[nH]2)cc1`: the CPE inhibition was 0.42% (inactive).
For `Cc1cc(C)nc(NC(=NCCc2c[nH]c3ccccc23)NC(=O)Nc2ccc(Cl)cc2)n1`, the CPE inhibition is 4.91% (inactive).
Turning to `O=C(Cc1cccs1)N/N=C/c1ccco1`, the CPE inhibition was 0.08% (inactive).
In the case of `O=C(NCc1nnc(SCc2ccc(F)cc2)n1-c1ccc(F)cc1)C12CC3CC(CC(C3)C1)C2`, the CPE inhibition is 9.94% (active).
With `CC(C)(C)CNC(=O)c1cccc2c1C(=O)c1ccc(N3CCCC3)cc1S2(=O)=O`, the CPE inhibition is 0.02% (inactive).
Next, `CCN1C(=O)S/C(=C/c2ccc(Sc3nc4ccccc4[nH]3)o2)C1=O`: 7.23% (inactive).
As for `COC(C(=O)Nc1ccc(S(=O)(=O)Nc2cccc3ccccc23)cc1)c1ccccc1` (centres undefined), the CPE inhibition was 5.08% (inactive).
With `CCOC(=O)c1ccc(-n2c(C)ccc2C)cc1`, the CPE inhibition was 0.33% (inactive).
The figure for `Cc1ccccc1N=Cc1cc2c(cc1O)OC(N)=C(C#N)C2c1ccccc1` (centres undefined) is 0.055% (inactive).
As to `O=C(NC(=S)NC(c1ccccc1)c1ccncc1)c1ccccc1` (centres undefined), the CPE inhibition is 18.9% (active).
The figure for `Clc1ccc(CNCc2cccs2)c(Cl)c1` is 0.01% (inactive).
In the case of `Cc1ccc(SCc2cc(=O)[nH]c(Nc3nc(C)c4ccc(C)cc4n3)n2)cc1`, the CPE inhibition was 2.63% (inactive).
As to `CC12CCC(C(=O)N(c3cccc(Cl)c3)C1=O)C2(C)C` (centres undefined), the CPE inhibition result was “inactive”.
The figure for `COCCCNC(=O)c1cccc2c(=O)c(C)c(-c3ccccc3)oc12` is 0.515% (inactive); for `CCOC(=O)C1=C(C)N(CCCCCC(=O)O)C(=O)NC1c1cccc([N+](=O)[O-])c1` (centres undefined) it is 0.825% (inactive).
The figure for `Cn1c(SCC(=O)N2c3ccccc3Sc3ccccc32)nc2ccccc21` is 10.5% (inactive).
In the case of `CCn1cc([N+](=O)[O-])c(C(=O)N2N=C(c3ccccc3)CC2c2ccc([N+](=O)[O-])cc2)n1` (centres undefined), the CPE inhibition is 1.99% (inactive).
As to `COc1cc(OC)cc(N(C(=O)C2COc3ccccc3O2)C(C(=O)NC2CCCCC2)c2ccc(O)cc2)c1` (centres undefined), the CPE inhibition is 12.5% (active).
As to `Clc1ccc2nc(-c3ccncc3)cc(-c3ccccc3)c2c1`, the CPE inhibition was 2.25% (inactive).
`CC(=O)N1N=C(c2ccc(Br)cc2)OC1(C)CC(=O)Nc1ccccc1` (centres undefined): the CPE inhibition is 4.7% (inactive).
Take `CCCSc1nnc(CNC(=O)C23CC4CC(CC(C4)C2)C3)n1Cc1ccccc1`: the CPE inhibition was 7.14% (inactive).
In the case of `CC(C)/C=N/NC(=O)c1cccc(N2CCCC2=O)c1`, the CPE inhibition is 0.335% (inactive).
As for `COc1ccc(NC(=O)c2ccc3c(c2)S(=O)(=O)c2ccccc2C3=O)cc1`, the CPE inhibition is 1.25% (inactive).
On to `Cc1ccc(NP(=O)(c2ccc(N(C)C)cc2NC(=O)c2cccs2)N2CCOCC2)cc1` (centres undefined), for which the CPE inhibition is 2.19% (inactive).
`COc1cccc(NCc2ccc([N+](=O)[O-])s2)c1`: the CPE inhibition result is “inactive”.
For the compound `COC(=O)[C@@]12CCCCN1[C@H](c1ccc(-c3ccc(C(C)=O)cc3)c(OC)c1)[C@@H]1C(=O)N(C)C(=O)[C@@H]12`, the CPE inhibition is 3.06% (inactive).
The figure for `Cc1ccc(S(=O)(=O)N2CCN(C(C(=O)Nc3ccc(F)cc3)c3ccccc3)CC2)cc1` (centres undefined) is 1.1% (inactive); for `O=C(C[n+]1cc(-c2ccc(Cl)cc2)n2c1CCC2)N1c2ccccc2Sc2ccccc21` it is 2.13% (inactive).
Consider `COC(=O)CN1C(c2cccc(Cl)c2)=Nc2ccc(Cl)cc2C1c1ccccc1` (centres undefined), for which the CPE inhibition was 14.1% (active).
Consider `O=C(NCc1ccccc1)/C(=C/c1ccc(OC(F)F)cc1)c1ccccc1`, for which the CPE inhibition is 9.52% (active).
`O=S1(=O)CCC(NC(=S)N2CCCCC2)C1` (centres undefined): the CPE inhibition entry is “inactive”.
With `CCOC(=O)[C@@H]1[C@H]2COc3ccccc3[C@H]2N2C(=O)N(c3cccc(Cl)c3)C(=O)[C@]12C`, the CPE inhibition was 0.045% (inactive).
Take `COc1cc(OC)c(C(=O)OC(C)C(=O)Nc2cccc(C(F)(F)F)c2)cc1OC` (centres undefined): the CPE inhibition entry is “inactive”.
For `O=C(/C=C\Nc1ccc(Br)cc1)c1cccnc1`, the CPE inhibition is 0.09% (inactive).
With `CCn1cc([N+](=O)[O-])nc1C`, the CPE inhibition was 0.275% (inactive).
Take `CC(C)(C)N1C(=O)[C@H]2[C@@H](c3ccc(Br)cc3)N3C(=O)N(c4cccc(Cl)c4)C(=O)[C@@]3(Cc3ccccc3)[C@H]2C1=O`: the CPE inhibition was 31.9% (active).
Regarding `Cc1ccc(C(=O)c2cnc3cc4c(cc3c2S(=O)(=O)c2ccccc2)OCCO4)cc1`, the CPE inhibition is 6.29% (inactive).
Turning to `N#C/C(=C\c1cn(Cc2cccc(F)c2)c2ccccc12)C(=O)NCc1ccco1`, the CPE inhibition is 0.23% (inactive).
On to `N#Cc1ccc(C23CC4(C2)[C@H](CN(P(=O)(c2ccccc2)c2ccccc2)[C@@H]4c2ccccc2)C3c2ccc(Cl)nc2)cc1` (some centres undefined), for which the CPE inhibition was 18.1% (active).
As to `CC(C)CC1Nc2ncnc(N3CCN(c4ccccn4)CC3)c2N(Cc2ccccc2)C1=O` (centres undefined), the CPE inhibition was 1.43% (inactive).
Regarding `O=C(C[n+]1cc(-c2ccccc2)n2c1CCC2)Nc1nc(-c2ccccc2)cs1`, the CPE inhibition is 4.34% (inactive).
`COc1ccc(NC(=O)CSc2ccccc2)cc1S(=O)(=O)N1CCCCC1`: the CPE inhibition result is “inactive”.
In the case of `CC1(C)C(C=C(Cl)Cl)C1C(=O)N(Cc1ccccc1Cl)C1CCS(=O)(=O)C1` (centres undefined), the CPE inhibition is 29.9% (active).
In the case of `S=C(Nc1ccccc1Oc1ccccc1)Nc1cccc(Cl)c1Cl`, the CPE inhibition was 12.8% (active).
The entry for `C=C(C)C1CC=C(C)/C(=N/NC(=O)c2cccc([N+](=O)[O-])c2)C1` (centres undefined) is “inactive”; for `O=C(Nc1nnc(C2CC2)s1)c1cc([N+](=O)[O-])ccc1N1CCCCC1` it is “inactive”; for `O=C1c2ccccc2C(=O)N1CN(C(=O)COc1ccc(Cl)cc1Cl)c1cccc(F)c1` it is 3.16% (inactive).
In the case of `COC(=O)CNC(=O)C1Nc2ccc(OC(F)(F)F)cc2C2C=CCC12` (centres undefined), the CPE inhibition is 0.595% (inactive).
For `CCCCCCNC(=O)CC(NS(=O)(=O)c1ccc(OC)cc1)C(C)C` (centres undefined), the CPE inhibition was 0.025% (inactive).
`COc1cc(/C(C)=N/NC(=S)NC(C)C)cc(OC)c1OC`: the CPE inhibition result is “inactive”.
Regarding `CCOC1OC(=O)C(Cl)=C1Nc1ccc(C)cc1C` (centres undefined), the CPE inhibition was 0.385% (inactive).
Regarding `CC(=O)c1ccc(NC(=O)/C=C/c2ccc(C)cc2)cc1`, the CPE inhibition is 4.66% (inactive).
Turning to `O=C(Nc1nc(-c2ccc(-c3ccccc3)cc2)cs1)C1=COCCO1`, the CPE inhibition is 1.39% (inactive).
As for `CCn1c(SCc2nc3scc(-c4ccccc4)c3c(=O)[nH]2)nnc1-c1cccs1`, the CPE inhibition entry was “inactive”.
On to `CCO[C@H]1OC(C(N)=O)=C[C@@H](C(C)(C)C)[C@@H]1CCCO`, for which the CPE inhibition result was “inactive”.
Take `CCSc1nc2ccccc2n1C(=O)c1ccc(S(=O)(=O)N2CCCCCC2)cc1`: the CPE inhibition was 0.17% (inactive).
Turning to `O=C1[C@H]2[C@@H](c3ccc(F)cc3)N3C(=O)N(c4ccc(Br)cc4)C(=O)[C@@]3(Cc3ccc(Cl)cc3)[C@H]2C(=O)N1C1CCCCC1`, the CPE inhibition was 46% (active).
Take `Cc1noc(C)c1CN(C(=S)NC(C)C)c1ccccc1`: the CPE inhibition result is “inactive”.
For the compound `Cc1cc(-c2n[nH]c(=S)n2/N=C/c2cccc([N+](=O)[O-])c2)n[nH]1`, the CPE inhibition is 0.265% (inactive).
On to `O=C(NNC(=S)NCc1ccccc1)c1ccc(OC(F)F)cc1`, for which the CPE inhibition was 0.96% (inactive).
The figure for `COC(=O)c1ccc(CNC(=O)COC(=O)C2CCC(C(C)(C)C)CC2)cc1` (centres undefined) is 0.91% (inactive).
`COc1cc(/C=C2/C(=O)NN(c3cccc(C)c3)C2=O)ccc1OC(=O)c1ccco1`: the CPE inhibition was 8.68% (inactive).
Consider `COc1cccc(NC(=O)CCSc2ccc(C)cc2)c1`, for which the CPE inhibition result was “inactive”.
Next, `O=C(COC(=O)CC(c1ccccc1)c1ccccc1)Nc1cccc(F)c1`: “inactive”; `COc1cccc(C(Nc2ccccn2)c2c(NC(=O)c3ccco3)sc(C)c2C)c1` (centres undefined): 31% (active); `COc1ccc(NC(=O)CC2(Cc3ccccc3)CCOC(C)(C)C2)cc1` (centres undefined): “inactive”.
Regarding `CN(C(=O)COC(=O)c1cc(-c2ccccc2Cl)nc2ccccc12)C1CCS(=O)(=O)C1` (centres undefined), the CPE inhibition entry is “inactive”.
Turning to `Cc1ccc(C)c2[nH]c(=O)c(C(c3nnnn3C(C)(C)C)N3CC=C(c4ccc(F)cc4)CC3)cc12` (centres undefined), the CPE inhibition is 26.9% (active).
Turning to `O=S(=O)(Nc1cccc2c1CCCC2)c1ccc(Cl)cc1`, the CPE inhibition was 21.1% (active).
For `COC(=O)Cc1ccc(NC(=S)NCc2ccc(Cl)cc2)cc1`, the CPE inhibition result was “inactive”.
Regarding `COc1cc(NC(=O)COC(=O)/C=C/c2ccccc2Cl)cc(OC)c1`, the CPE inhibition was 22.1% (active).
Consider `CCCCc1nn2c(N)c(/C=C3\C=Nc4ccccc43)c(=O)nc2s1`, for which the CPE inhibition entry is “inactive”.
As to `CCOC(=O)c1cc[n+](CC(=O)c2ccc(F)cc2)cc1`, the CPE inhibition entry was “inactive”.
For `COc1ccc(CNC(=O)COC(=O)C2CCC(C(C)(C)C)CC2)cc1` (centres undefined), the CPE inhibition is 24.9% (active).
